Records with an inconclusive call do not appear. Activity calls are given as the source filed them. The calls were made as follows, unless noted: active = hit-call score of the fitted dose curve at least 0.9, where 1 is the maximum; inactive = score below 0.9.
Tests used:
[1] = APR_HepG2_CellCycleArrest_1hr: Apredica 1-hour HepG2 Assay for Cell Cycle Arrest (AID 2282666); conditions: high-content imaging, actives raise or lower the signal
Summary of the method: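 HepG2 cells exposed for 1 h to 0.39–200 uM compound (0.5% DMSO). Fixed, Hoechst-stained nuclei imaged by ArrayScan; DNA content quantified by Cell Cycle analysis; bidirectional fit against DMSO.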

[2] = ACEA_ER_80hr: ACEA Biosciences xCELLigence Real-Time Cell Analysis on Estrogen Receptor Agonism for Proliferation (AID 2282667; active = hit-call score of the fitted dose curve at least 0.9, where 1 is the maximum); conditions: T47D proliferation, impedance (xCELLigence), 80 h
Summary of the method: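 Impedance readout (RT-CES) of T47D proliferation at 80 h post-dose; gain of signal vs DMSO baseline. Compounds: 8 conc, 1:4 serial, top 100 uM final, ≤0.5% DMSO; biological duplicate.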

[3] = APR_HepG2_CellLoss_1hr: Apredica 1-hour HepG2 Assay for Cell Loss (AID 2282668); conditions: high-content imaging;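 also: curves fitted both ways against DMSO so gain or loss of cells counts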
Summary of the method: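 HepG2 cells were treated for 1 h with compound at 0.39–200 uM, in duplicate, in 0.5% DMSO. After formaldehyde fixation, Hoechst 33342-stained nuclei were imaged on an ArrayScan to count cells. Data were fitted bidirectionally versus DMSO.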

[4] = APR_HepG2_MicrotubuleCSK_1hr: Apredica 1-hour HepG2 Assay for Microtubule CSK Stabilty (AID 2282669); conditions: HepG2 microtubule cytoskeleton imaging, actives raise or lower the signal
Summary of the method: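 HepG2 cells exposed 1 h to 0.39–200 uM compound (0.5% DMSO, duplicates), then formaldehyde-fixed, permeabilized and immunostained for alpha-tubulin with Hoechst nuclei. Imaged by ArrayScan high-content analysis; bidirectional fit versus DMSO.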

[5] = APR_HepG2_NuclearSize_1hr: Apredica 1-hour HepG2 Assay for Nuclear Size (AID 2282670); conditions: high-content imaging, actives raise or lower the signal
Summary of the method: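 HepG2 cells dosed 1 hr with 0.39–200 uM compound (0.5% DMSO), formaldehyde-fixed, Hoechst 33342-stained and imaged at 20x; nuclear diameter from nuclear stain, fitted bidirectionally against DMSO.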

[6] = APR_HepG2_p53Act_1hr: Apredica 1-hour HepG2 Assay for p53 Activation (AID 2282671); conditions: high-content imaging, actives raise or lower the signal
Summary of the method: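 HepG2 cells treated 1 h with compound at 0.39–200 uM (10 concentrations, duplicate) in 0.5% DMSO. Formaldehyde-fixed, permeabilised cells immunostained for p53 with Hoechst 33342; high-content imaging, bidirectional fit versus DMSO.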

[7] = APR_HepG2_MitoMembPot_1hr: Apredica 1-hour HepG2 Assay for Mitochondrial Membrane Potential (AID 2282675); conditions: imaging, actives raise or lower the signal
Summary of the method: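 HepG2 cells dosed 1 hour with 0.39–200 uM compound in duplicate, 0.5% DMSO final. MitoTracker Red CMXRos (250 nM, 30 min) loaded before formaldehyde fixation; fluorescence quantified by high-content imaging, bidirectional fitting versus DMSO.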

[8] = APR_HepG2_CellCycleArrest_24hr: Apredica 24-hour HepG2 Assay for Cell Cycle Arrest (AID 2282905); conditions: imaging, actives raise or lower the signal;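 also: cell cycle arrest scored as ratio of 2N to 4N nuclear DNA content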
Summary of the method: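 Cell cycle arrest is scored from nuclear DNA content measured by high-content imaging of Hoechst 33342-stained HepG2 cells following 24-hour treatment at ten concentrations up to 200 uM, with DMSO as baseline.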

[9] = APR_HepG2_StressKinase_1hr: Apredica 1-hour HepG2 Assay for Stress Kinase (AID 2282906); conditions: HepG2 stress kinase (phospho-c-Jun) imaging, actives raise or lower the signal
Summary of the method: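 HepG2 cells dosed 0.39-200 uM (0.5% DMSO) for 1 h, then formaldehyde-fixed. Stress kinase read by phospho-c-Jun immunofluorescence using high-content imaging; bidirectional fit vs DMSO.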

[10] = APR_HepG2_NuclearSize_24hr: Apredica 24-hour HepG2 Assay for Nuclear Size (AID 2282907); conditions: high-content imaging, actives raise or lower the signal
Summary of the method: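 Compounds in DMSO (final 0.5%) were added to human HepG2 hepatoma cells at ten concentrations up to 200 uM for 24 hr. Fixed nuclei were stained with Hoechst 33342, and nuclear diameter was quantified from automated images.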

[11] = APR_HepG2_CellLoss_24hr: Apredica 24-hour HepG2 Assay for Cell Loss (AID 2282908); conditions: high-content imaging;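 as to AC50: fit in both directions so a hit may be cell loss or gain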
Summary of the method: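 Cell number is quantified by fluorescence imaging of Hoechst 33342-stained nuclei following dosing at 0.39–200 uM in 0.5% DMSO. Curves are fitted in both directions from the DMSO baseline.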

[12] = APR_HepG2_MicrotubuleCSK_24hr: Apredica 24-hour HepG2 Assay for Microtubule CSK Stabilty (AID 2282909); conditions: HepG2 microtubule cytoskeleton imaging, actives raise or lower the signal
Summary of the method: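 Steps: dose HepG2 for 24 h (0.39–200 uM, 0.5% DMSO); fix 30 min in 3.7% formaldehyde at room temperature; permeabilize; stain alpha-tubulin 60 min; image microtubule cytoskeleton at 20x. Signal change fitted in both directions relative to DMSO.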

[13] = APR_HepG2_MitoticArrest_24hr: Apredica 24-hour HepG2 Assay for Mitotic Arrest (AID 2282910); conditions: high-content imaging, actives raise or lower the signal
Summary of the method: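 HepG2 cells, 24 h exposure at 0.39-200 uM (10 concentrations, duplicate, 0.5% DMSO). Fixed, stained for phospho-histone H3 with Hoechst; imaged by high-content microscopy, bidirectional fit versus DMSO.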

[14] = APR_HepG2_MitoMembPot_24hr: Apredica 24-hour HepG2 Assay for Mitochondrial Membrane Potential (AID 2282911); conditions: imaging, actives raise or lower the signal
Summary of the method: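 HepG2, 24 hr dosing, 10 concentrations 0.39–200 uM, 0.5% DMSO final. Live-cell MitoTracker Red CMXRos 250 nM 30 min, then 3.7% formaldehyde fix. HCS fluorescence imaging, 20x; bidirectional fit vs DMSO baseline.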

[15] = APR_HepG2_MitoMass_24hr: Apredica 24-hour HepG2 Assay for Mitochondrial Mass (AID 2282912); conditions: high-content imaging, actives raise or lower the signal
Summary of the method: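 The liver line HepG2 was dosed in duplicate across a 0.39–200 uM series, with final DMSO held at 0.5% v/v, and harvested at 24 hr. High-content imaging measured mitochondrial dye staining.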

[16] = APR_HepG2_p53Act_24hr: Apredica 24-hour HepG2 Assay for p53 Activation (AID 2282913); conditions: high-content imaging, actives raise or lower the signal;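 also: p53 protein immunofluorescence averaged per cell in HepG2 with Hoechst nuclei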
Summary of the method: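 Read-out: Cy5 immunofluorescence for p53 in fixed, permeabilized HepG2, imaged by HCS with Hoechst-defined nuclei. Dosing was 24 hr at 0.39–200 uM in 0.5% DMSO. Curves were fitted bidirectionally relative to DMSO.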

[17] = APR_HepG2_CellCycleArrest_72hr: Apredica 72-hour HepG2 Assay for Cell Cycle Arrest (AID 2282914); conditions: high-content imaging, actives raise or lower the signal
Summary of the method: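 HepG2, 72 hr exposure, 10-point 0.39–200 uM, duplicate, 0.5% DMSO final. Fix 3.7% formaldehyde 30 min RT, Triton X-100 0.5%, Hoechst 33342 2 ug/mL. ArrayScan 20x, six fields/well; DNA content per nucleus; bidirectional fit vs DMSO.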

[18] = APR_HepG2_MitoticArrest_1hr: Apredica 1-hour HepG2 Assay for Mitotic Arrest (AID 2282672); conditions: high-content imaging, actives raise or lower the signal
Summary of the method: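 HepG2 cells exposed 1 hr to compounds at 0.39–200 uM (0.5% v/v DMSO final), then fixed in 3.7% formaldehyde and immunostained for phospho-histone H3 with Hoechst 33342. Mitotic arrest scored by automated fluorescence imaging, fitted bidirectionally versus DMSO.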

[19] = APR_HepG2_MitoMass_1hr: Apredica 1-hour HepG2 Assay for Mitochondrial Mass (AID 2282674); conditions: high-content imaging, actives raise or lower the signal
Summary of the method: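 HepG2 cells dosed 1 hr with 0.39-200 uM compound (0.5% DMSO), duplicate wells. Mitochondria stained with 250 nM MitoTracker Red CMXRos for 30 min before formaldehyde fixation, imaged at 20x by ArrayScan; bidirectional fit versus DMSO.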

[20] = APR_HepG2_P-H2AX_1hr: Apredica 1-hour HepG2 Assay for H2AX Phosphorylation (AID 2282673); conditions: high-content imaging, actives raise or lower the signal
Summary of the method: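 HepG2 dosed 1 hr at 0.39-200 uM (0.5% DMSO final), duplicate. Fixed in 3.7% formaldehyde, Triton permeabilized, immunostained for phospho-histone H2A.x (1:200) with Hoechst 33342; ArrayScan 20x imaging, bidirectional fit vs DMSO.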

Measured: AC50

C=CCC1=C(C)[C@@H](OC(=O)[C@@H]2[C@@H](C=C(C)C)C2(C)C)CC1=O
active: [7] 109 µM | [11] 99.2 µM | [12] 55.9 µM
not listed: [18] | [19] | [20]
inactive: all other assays above

C#CCOS(=O)OC1CCCCC1Oc1ccc(C(C)(C)C)cc1 (stereo not drawn)
active: [2] 0.355 µM | [7] 82.3 µM | [8] 3.03 µM | [11] 7.2 µM | [12] 38.4 µM | [17] 2.92 µM
not listed: [3] | [14] | [20]
inactive: all other assays above

CCCCOC(=O)c1ccccc1C(=O)OCCCC
not listed: [4] | [18] | [19] | [20]
inactive: all other assays above

CC1COC(Cn2cncn2)(c2ccc(Oc3ccc(Cl)cc3)cc2Cl)O1 (stereo not drawn)
active: [11] 94.7 µM | [13] 94.4 µM | [17] 64.3 µM
not listed: [4] | [14] | [18] | [19]
inactive: all other assays above

CCCCNC(=O)n1c(NC(=O)OC)nc2ccccc21
active: [8] 22.7 µM | [11] 12.4 µM | [17] 17 µM
not listed: [3] | [14] | [18] | [19] | [20]
inactive: all other assays above

CCON=C(CC)C1=C(O)CC(c2c(C)cc(C)cc2C)CC1=O (stereo not drawn)
not listed: [3] | [4] | [14] | [20]
inactive: all other assays above

C=CC1(C)OC(=O)N(c2cc(Cl)cc(Cl)c2)C1=O (stereo not drawn)
not listed: [3] | [14] | [19] | [20]
inactive: all other assays above
